From PubChem BioAssay come the findings set out here.

Values joined by “and” are separate entries in the source; they are usually repeats but may differ in a detail not shown here. Equal values may be shown once. Active and inactive are the calls of the source.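 The calls were made as follows, unless noted: active = compounds whose cell count with miR-34 switched on is under 0.7 times the count with it off; inactive = the rest.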

Assay [1] is described as follows: sensitizers of A549 cells to miR-34 induction, primary screen, imaging, A549 dox-inducible miR-34, nuclei and caspase counts (AID 1347080). The settings on record: A549 miR-34 inducible, Hoechst nuclei count, 48 h.
The nature of assay [2]: survival rescue of mitochondrial mutant cells in low glucose, primary screen, MELAS cybrids, Rieske KO mouse fibroblasts, CellTiter-Glo (AID 1508586;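 active = mean z-score across replicates of 1.96 or higher in either the MELAS or the Rieske mutant cell line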;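 also: z relative to plate mean and SD of compound and empty wells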).
Assay [3] has as its target NAD(+) hydrolase SARM1 (Homo sapiens) (UniProt Q6SZW1). Nature of the assay: SARM1 TIR NADase inhibitors, cell lysate, NAD-Glo luminescence (AID 1508614;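 active = compound whose remaining NAD level is above about 45 nM, limit read from the data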;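 also: higher remaining NAD means stronger inhibition of SARM1 NADase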). The settings on record: SAM-TIR HEK293T lysate NADase, at 1 µM, stronger effect = higher value.
The target in assay [4] is Mitogen-activated protein kinase 7 (Homo sapiens) (UniProt Q13164). Nature of the assay: ERK5 transactivation activators in reporter cells, primary screen, cell-based, HTS (AID 1508626;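 active = luciferase signal above three times the same-plate solvent-only control wells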;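 also: luciferase driven by Gal4-ERK5 fusion binding five Gal4 sites before minimal TATA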). The settings on record: HeLa Gal4-ERK5 transactivation, 18 h, at 5 µM, stronger effect = higher value.
Assay [5] is described as follows: viability rescue of complex I mutant cybrids, primary screen, cell-based, galactose medium, ATP luminescence (AID 1645843;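 active = z-score of at least 1.8 in each of two replicates, scored against plate mean and spread of sample wells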;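 also: positive z means more ATP and so rescue of galactose-driven cybrid death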). The following applies: complex I mutant cybrid cells, 72 h, stronger effect = higher value.
The mark [6] stands for this setting: stronger effect = lower value, cell number ratio, induced over uninduced.
[7] abbreviates: measured here: relative caspase fold change +Dox/-Dox.
Where [8] appears, read: measured here: total cells with miR-34 induction, stronger effect = lower value.
Where [9] appears, read: measured here: total cells without miR-34 induction.
Setting [10] is: MELAS cybrid survival, CellTiter-Glo 48 h, stronger effect = higher value.
[11] abbreviates: Rieske KO mouse fibroblast survival, CellTiter-Glo 72 h.

Sequence of NAD(+) hydrolase SARM1 (Homo sapiens) (Q6SZW1 whole entry, looked up, the tested form may be a part): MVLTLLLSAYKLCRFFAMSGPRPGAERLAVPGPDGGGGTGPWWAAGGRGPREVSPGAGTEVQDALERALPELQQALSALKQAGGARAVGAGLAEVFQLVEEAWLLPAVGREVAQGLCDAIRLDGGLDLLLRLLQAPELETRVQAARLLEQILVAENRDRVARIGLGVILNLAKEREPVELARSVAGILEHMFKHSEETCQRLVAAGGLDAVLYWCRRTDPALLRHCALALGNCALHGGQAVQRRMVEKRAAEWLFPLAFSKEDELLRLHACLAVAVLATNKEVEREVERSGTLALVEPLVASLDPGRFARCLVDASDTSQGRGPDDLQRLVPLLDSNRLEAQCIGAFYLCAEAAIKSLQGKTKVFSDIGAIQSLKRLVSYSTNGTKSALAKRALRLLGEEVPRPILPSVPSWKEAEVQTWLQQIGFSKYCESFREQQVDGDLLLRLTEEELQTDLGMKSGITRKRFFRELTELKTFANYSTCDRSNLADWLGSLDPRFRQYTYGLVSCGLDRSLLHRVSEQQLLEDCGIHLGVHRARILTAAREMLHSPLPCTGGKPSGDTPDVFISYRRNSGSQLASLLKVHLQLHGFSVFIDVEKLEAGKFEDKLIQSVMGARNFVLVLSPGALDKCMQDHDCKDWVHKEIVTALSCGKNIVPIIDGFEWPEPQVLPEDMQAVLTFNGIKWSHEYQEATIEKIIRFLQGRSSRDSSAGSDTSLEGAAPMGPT
Sequence of Mitogen-activated protein kinase 7 (Homo sapiens) (Q13164 whole entry, looked up, the tested form may be a part): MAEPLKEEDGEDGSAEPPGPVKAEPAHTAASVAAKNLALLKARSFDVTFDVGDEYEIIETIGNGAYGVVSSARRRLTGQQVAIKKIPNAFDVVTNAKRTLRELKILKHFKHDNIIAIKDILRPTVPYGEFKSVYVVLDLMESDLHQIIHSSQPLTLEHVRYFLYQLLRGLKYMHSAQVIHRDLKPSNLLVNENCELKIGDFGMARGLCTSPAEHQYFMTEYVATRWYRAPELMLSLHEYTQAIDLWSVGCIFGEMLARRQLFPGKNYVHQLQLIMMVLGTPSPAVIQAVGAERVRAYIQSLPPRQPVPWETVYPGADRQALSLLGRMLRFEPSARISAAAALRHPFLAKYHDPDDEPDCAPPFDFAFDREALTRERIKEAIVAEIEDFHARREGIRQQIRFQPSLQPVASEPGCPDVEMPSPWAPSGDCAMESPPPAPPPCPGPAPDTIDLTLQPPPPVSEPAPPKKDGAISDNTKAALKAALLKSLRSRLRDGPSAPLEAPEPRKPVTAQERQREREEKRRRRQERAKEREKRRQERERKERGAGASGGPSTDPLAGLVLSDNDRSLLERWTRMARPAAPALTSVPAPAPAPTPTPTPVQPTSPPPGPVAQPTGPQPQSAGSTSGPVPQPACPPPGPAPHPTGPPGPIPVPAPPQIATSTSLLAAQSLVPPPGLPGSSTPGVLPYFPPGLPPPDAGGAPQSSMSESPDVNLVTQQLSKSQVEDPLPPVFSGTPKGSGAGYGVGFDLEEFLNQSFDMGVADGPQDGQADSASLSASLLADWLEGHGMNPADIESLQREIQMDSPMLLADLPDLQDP

In the case of `CCCCOc1ccc(C(=O)CCN2CCCCC2)cc1`, the fold change in assay [1] (setting [6]) is 0.869 (inactive) and 0.898 (inactive) and 0.904 (inactive); in assay [1] (setting [7]) it was 1.13 and 0.697 and 1.7. Besides, the cell count in assay [1] (setting [8]) is 8270 and 5950 and 11300; in assay [1] (setting [9]), 9520 and 6630 and 12500. The z-score was -0.438 (inactive) and 1.08 (inactive) in assay [2] (setting [10]); 0.0294 and 0.0562 in assay [2] (setting [11]). In assay [3], the remaining NAD was 10 nM (inactive). For the same compound, the luciferase signal in assay [4] was 40 AU (inactive).

As for `Cc1cc(CC(=O)O)n(C)c1C(=O)c1ccc(Cl)cc1`, the fold change in assay [1] (setting [6]) is 0.925 (inactive) and 0.888 (inactive); in assay [1] (setting [7]) it was 1.12 and 2.44. Besides, the cell count is 9260 and 11200 in assay [1] (setting [8]); 10000 and 12600 in assay [1] (setting [9]). Further, the z-score was -0.685 (inactive) in assay [2] (setting [10]) and -0.331 in assay [2] (setting [11]). Further, in assay [3], the remaining NAD was 10 nM (inactive). Besides, the luciferase signal in assay [4] is 96 AU (inactive).

Regarding `N=C(N)N`, the fold change in assay [1] (setting [6]) was 0.954 (inactive) and 0.99 (inactive); in assay [1] (setting [7]), 0.786 and 0.574. Also, the cell count is 8580 and 8630 in assay [1] (setting [8]); 9000 and 8720 in assay [1] (setting [9]). In addition, the results for the z-score in assay [2] (setting [10]) and in assay [2] (setting [11]) were -0.279 (inactive) and -0.172, respectively. Besides, the remaining NAD in assay [3] is 10 nM (inactive). Moreover, the luciferase signal in assay [4] was 44 AU (inactive).

Consider `Cc1c(N(C)CS(=O)(=O)O)c(=O)n(-c2ccccc2)n1C`, for which the fold change was 0.886 (inactive) and 0.92 (inactive) in assay [1] (setting [6]); 1.09 and 6.36 in assay [1] (setting [7]). In addition, the cell count in assay [1] (setting [8]) was 8550 and 11500; in assay [1] (setting [9]), 9640 and 12500. The z-score in assay [2] (setting [10]) is -1.12 (inactive); in assay [2] (setting [11]) it was -0.298. The remaining NAD in assay [3] was 10 nM (inactive). Besides, the luciferase signal in assay [4] was 40 AU (inactive).

With `CC(=O)OCC(=O)[C@@]1(O)[C@H](C)C[C@H]2[C@@H]3CCC4=CC(=O)C=C[C@]4(C)[C@@]3(F)[C@@H](O)C[C@@]21C`, the fold change was 0.93 (inactive) in assay [1] (setting [6]) and 1.03 in assay [1] (setting [7]). In addition, the values for the cell count in assay [1] (setting [8]) and in assay [1] (setting [9]) were 6000 and 6450, respectively. The figures for the z-score in assay [2] (setting [10]) and in assay [2] (setting [11]) were -0.294 (inactive) and 0.00126, respectively. The remaining NAD in assay [3] is 10 nM (inactive). In assay [4], the luciferase signal was 120 AU (inactive).

For `Nc1ncnc2c1ncn2[C@@H]1O[C@H](COP(=O)(O)O)[C@@H](O)[C@H]1O`, the fold change in assay [1] (setting [6]) was 0.848 (inactive); in assay [1] (setting [7]), 1.03. The figures for the cell count in assay [1] (setting [8]) and in assay [1] (setting [9]) were 9640 and 11400, respectively. Further, the z-score in assay [2] (setting [10]) is 0.774 (inactive); in assay [2] (setting [11]), 0.196. Moreover, the remaining NAD in assay [3] was 10 nM (inactive). In addition, the luciferase signal in assay [4] is 292 AU (active).

For the compound `CCCc1ncc(C[n+]2ccccc2C)c(N)n1`, the fold change in assay [1] (setting [6]) was 0.899 (inactive) and 0.934 (inactive) and 0.817 (inactive); in assay [1] (setting [7]) it was 1.48 and 1.05 and 2.66. The cell count in assay [1] (setting [8]) was 8050 and 8570 and 10100; in assay [1] (setting [9]) it was 8960 and 9180 and 12400. The z-score in assay [2] (setting [10]) was -0.137 (inactive) and -0.369 (inactive); in assay [2] (setting [11]) it was -0.2 and 0.188. The remaining NAD in assay [3] is 10 nM (inactive). Also, the luciferase signal in assay [4] was 52 AU (inactive).

As to `O=C(O)c1ccccc1C(=O)Nc1ccc(S(=O)(=O)Nc2nccs2)cc1`, the fold change is 0.914 (inactive) and 0.897 (inactive) in assay [1] (setting [6]); 1.08 and 2.76 in assay [1] (setting [7]). For the same compound, the cell count was 8730 and 11300 in assay [1] (setting [8]); 9550 and 12600 in assay [1] (setting [9]). Moreover, the values for the z-score in assay [2] (setting [10]) and in assay [2] (setting [11]) were 0.52 (inactive) and 0.0843, respectively. Moreover, in assay [3], the remaining NAD was 10 nM (inactive). In assay [4], the luciferase signal is 92 AU (inactive).

For `Nc1nccs1`, the fold change is 0.923 (inactive) in assay [1] (setting [6]) and 0.616 in assay [1] (setting [7]). The cell count in assay [1] (setting [8]) is 7980; in assay [1] (setting [9]), 8650. Further, the z-score in assay [2] (setting [10]) was -0.119 (inactive); in assay [2] (setting [11]), -0.205. For the same compound, the remaining NAD in assay [3] is 10 nM (inactive). For the same compound, in assay [4], the luciferase signal is 40 AU (inactive).

As to `CC(=O)OC/C=C(C)/C=C/C=C(C)/C=C/C1=C(C)CCCC1(C)C`, the fold change in assay [1] (setting [6]) is 0.9 (inactive); in assay [1] (setting [7]), 1.05. Besides, the figures for the cell count in assay [1] (setting [8]) and in assay [1] (setting [9]) were 10300 and 11500, respectively. The z-score was -0.677 (inactive) in assay [2] (setting [10]), -0.15 in assay [2] (setting [11]) and -0.205 (inactive) in assay [5]. Besides, in assay [3], the remaining NAD was 10 nM (inactive). Besides, in assay [4], the luciferase signal is 96 AU (inactive).

On to `Cc1cc(NC(=O)C2=C(O)c3ccccc3S(=O)(=O)N2C)no1`, for which the fold change in assay [1] (setting [6]) is 0.901 (inactive) and 0.859 (inactive); in assay [1] (setting [7]) it was 1.1 and 2.9. The cell count in assay [1] (setting [8]) was 8700 and 11400; in assay [1] (setting [9]) it was 9660 and 13300. For the same compound, the z-score in assay [2] (setting [10]) was 0.335 (inactive); in assay [2] (setting [11]) it was 0.203. Moreover, the remaining NAD in assay [3] was 10 nM (inactive). The luciferase signal in assay [4] is 72 AU (inactive).

Consider `COc1cc2c3cc1Oc1cc(ccc1O)C[C@@H]1c4c(cc(OC)c(O)c4Oc4ccc(cc4)C[C@@H]3N(C)CC2)CC[N+]1(C)C`, for which the fold change was 0.869 (inactive) and 0.934 (inactive) in assay [1] (setting [6]); 2.84 and 1.19 in assay [1] (setting [7]). Also, the cell count was 11500 and 10000 in assay [1] (setting [8]); 13300 and 10700 in assay [1] (setting [9]). Further, the z-score in assay [2] (setting [10]) is -0.392 (inactive); in assay [2] (setting [11]), -0.225; in assay [5] it was 0.605 (inactive). Moreover, the remaining NAD in assay [3] is 10 nM (inactive). In assay [4], the luciferase signal is 32 AU (inactive).

With `Cc1cc(-c2ccccc2)nnc1NCCN1CCOCC1`, the fold change in assay [1] (setting [6]) was 0.881 (inactive) and 0.888 (inactive); in assay [1] (setting [7]), 0.934 and 3.7. In addition, the cell count in assay [1] (setting [8]) was 8700 and 11800; in assay [1] (setting [9]), 9870 and 13300. Further, the z-score in assay [2] (setting [10]) was 0.442 (inactive); in assay [2] (setting [11]), 0.39. The remaining NAD in assay [3] is 10 nM (inactive). Moreover, the luciferase signal in assay [4] is 48 AU (inactive).

As for `CCCCCCCCCCCCCCCCOP(=O)([O-])OCC[N+](C)(C)C`, the fold change in assay [1] (setting [6]) is 1 (inactive) and 0.955 (inactive); in assay [1] (setting [7]), 0.961 and 1.28. Further, the cell count is 5900 and 10200 in assay [1] (setting [8]); 5890 and 10700 in assay [1] (setting [9]). Moreover, the figures for the z-score in assay [2] (setting [10]), in assay [2] (setting [11]) and in assay [5] were -0.744 (inactive), -0.431 and -0.3 (inactive), respectively. In addition, the remaining NAD in assay [3] is 10 nM (inactive). The luciferase signal in assay [4] is 132 AU (inactive).

For the compound `Cc1c(Cl)cccc1Nc1ccccc1C(=O)O`, the fold change was 0.957 (inactive) and 1.02 (inactive) and 0.935 (inactive) in assay [1] (setting [6]); 1 and 0.422 and 1.23 in assay [1] (setting [7]). Also, the cell count in assay [1] (setting [8]) was 9330 and 8170 and 9290; in assay [1] (setting [9]), 9750 and 8010 and 9940. For the same compound, the z-score was -0.324 (inactive) and 0.232 (inactive) and 0.0953 (inactive) in assay [2] (setting [10]); -0.0198 and -0.0599 and -0.617 in assay [2] (setting [11]); 1.29 (inactive) in assay [5]. Further, in assay [3], the remaining NAD was 10 nM (inactive). For the same compound, the luciferase signal in assay [4] was 52 AU (inactive).
